Data taken from PubChem BioAssay AID504447 (The Scripps Research Institute Molecular Screening Center, 2011).
Measured potencies and affinities stand elsewhere. Active and inactive are the calls of the source. No rule for the calls is given here.

Target: Peroxisome proliferator-activated receptor gamma (Homo sapiens) (UniProt P37231)
Test: PPARg transcriptional activation, reporter cells – cell-based, luminescence, assay provider, dose response (AID 504447)
Settings: luciferase luminescence, partial agonism; series mostly up to 5 µM; fold change activation: at the top concentration

Sequence of Peroxisome proliferator-activated receptor gamma (Homo sapiens) (P37231 whole entry, looked up): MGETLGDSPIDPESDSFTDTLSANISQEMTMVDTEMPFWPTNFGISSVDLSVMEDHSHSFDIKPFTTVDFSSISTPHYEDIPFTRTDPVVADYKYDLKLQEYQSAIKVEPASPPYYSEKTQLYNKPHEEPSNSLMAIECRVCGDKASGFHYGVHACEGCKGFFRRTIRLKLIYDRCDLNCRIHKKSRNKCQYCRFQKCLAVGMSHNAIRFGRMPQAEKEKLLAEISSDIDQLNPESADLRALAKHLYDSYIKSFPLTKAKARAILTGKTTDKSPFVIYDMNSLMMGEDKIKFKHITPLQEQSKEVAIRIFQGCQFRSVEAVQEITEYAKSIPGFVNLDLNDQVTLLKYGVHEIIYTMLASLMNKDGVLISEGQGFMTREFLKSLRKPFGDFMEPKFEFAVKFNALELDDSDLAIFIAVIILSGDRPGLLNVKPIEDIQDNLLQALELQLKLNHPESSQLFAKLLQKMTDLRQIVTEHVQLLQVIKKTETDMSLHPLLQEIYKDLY

Fold change activation, inactive:
Cc1ccc2nc(N3C(=O)C(O)=C(C(=O)c4ccco4)C3c3cccc(O)c3)sc2c1 (stereo not drawn) 1.17 fold
Cc1ccc2[nH]c(=O)c(CN(Cc3cccs3)Cc3nnnn3CC3CCCO3)cc2c1 (stereo not drawn) 1.02 fold
COc1ccc(-c2cc(C(=O)NC(C)c3ccccn3)c3ccccc3n2)cc1OC (stereo not drawn) 1.03 fold
COc1cc(/C=C(\NC(=O)c2ccccc2)C(=O)NC(C(=O)O)c2ccccc2)cc(OC)c1OC (stereo not drawn) 0.9 fold
O=C(CSc1nnc(Cc2cc(=O)[nH]c(=O)[nH]2)n1-c1ccc(Cl)cc1)N1CCc2ccccc21 1.03 fold
CCOc1cc(N2CCOCC2)c(OCC)cc1NC(=O)c1ccc2ccccc2n1 1.26 fold
CCOc1cc(C2C(C(=O)OC)=CN(Cc3ccc(Cl)cc3)C=C2C(=O)OC)ccc1O 1.06 fold
Cc1ccc2cc(CN(Cc3ccccc3)Cc3nnnn3C3CCCC3)c(=O)[nH]c2c1 0.99 fold
O=c1c2cn(Cc3ccc(F)cc3)c3ccc(F)cc3c-2nn1Cc1ccc(F)cc1 1.24 fold
CCOc1ccc(CN2CCN(Cc3cccc4nonc34)CC2CCO)cc1 (stereo not drawn) 1.03 fold
O=C(O)CCN1C(=O)/C(=C/c2ccccc2)SC1=S 0.99 fold
COc1ccc(O)c(C(=O)c2cc(C#N)c(=O)n(-c3ccc(Cl)cc3)c2)c1 1.07 fold
Cc1cc(C)c2nc(N3C(=O)C(O)=C(C(=O)c4ccco4)C3c3ccc(O)cc3)sc2c1 (stereo not drawn) 1.08 fold
CC(C)OC(=O)CCN1C(=O)/C(=C/c2ccccc2)SC1=S 0.94 fold
S=C(NCCc1ccccc1)N1CCn2cccc2C1c1ccncc1 (stereo not drawn) 1.14 fold
O=C(CNC(=O)c1nc[nH]c1C(=O)N1CCc2ccccc2C1)OCc1ccccc1 1.01 fold
O=c1c2cn(Cc3ccc(F)cc3)c3ccccc3c-2nn1Cc1ccc(F)cc1 1.04 fold
COCCn1cnc2c1c(=O)n(Cc1cc(C(C)=O)ccc1OC)c(=O)n2Cc1ccccc1 1.14 fold
O=C(NC(Cc1ccccc1)C(=O)N1CCN(c2ccccc2O)CC1)c1ccccc1 (stereo not drawn) 0.99 fold
Cc1cccc(NC(=O)CN2C(=O)/C(=C3\SC(=S)N(CC4CCCO4)C3=O)c3ccccc32)c1 (stereo not drawn) 1.07 fold
CCOc1cccc(/C(O)=C2/C(=O)C(=O)N(CCN3CCOCC3)C2c2ccncc2)c1 (stereo not drawn) 1.06 fold
O=C(O)COc1ccccc1/C=C1\SC(=S)N(NC(=O)c2ccccc2O)C1=O 1.01 fold
CN(CCNC(=O)C1CCCN(c2ncnc3c2nc2n3CCCCC2)C1)Cc1ccccc1 (stereo not drawn) 0.92 fold
